RGS16-Gao: modulators of RGS16 binding to Galphao, primary screen, biochemical, human proteins, multiplexed bead flow cytometry; Regulator of G-protein signaling 16 (Homo sapiens) + Guanine nucleotide-binding protein …; AID 1441, 2008; actives 0.38% (n = 220,000); binding response (% of control), % at 10 µM; bead-based flow cytometry RGS16-Galphao binding, fluorescence; actives lie on both sides;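 also: Galphao activated by GDP with aluminum fluoride before binding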
RGS4-Gao reg: modulators of RGS4 binding to Galphao, primary screen, biochemical, multiplexed bead flow cytometry; Guanine nucleotide-binding protein G(o) subunit alpha (Homo sapiens), P09471; actives lie on both sides; binding response (% of control), % at 10 µM; actives 0.33% (n = 220,000); AID 1415, 2008; in the data active = binding response below about 49% or above about 150%; inactive = in between;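 also: fluorescent Galphao activated with aluminum fluoride binding bead-coupled RGS4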
Target sequence (P09471 whole entry, looked up): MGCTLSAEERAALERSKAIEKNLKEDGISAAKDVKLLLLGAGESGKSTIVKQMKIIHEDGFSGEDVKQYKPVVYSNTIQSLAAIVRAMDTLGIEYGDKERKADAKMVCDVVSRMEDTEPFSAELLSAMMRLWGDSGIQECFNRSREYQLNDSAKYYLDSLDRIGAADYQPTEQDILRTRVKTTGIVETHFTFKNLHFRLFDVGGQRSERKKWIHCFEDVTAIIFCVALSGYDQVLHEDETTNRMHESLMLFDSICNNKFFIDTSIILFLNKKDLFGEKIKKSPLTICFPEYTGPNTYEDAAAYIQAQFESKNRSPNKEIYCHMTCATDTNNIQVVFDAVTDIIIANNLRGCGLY
RGS7-Gao reg: RGS7-Galphao binding modulators, primary screen, biochemical, multiplexed bead flow cytometry; actives lie on both sides; binding response (% of control), % at 10 µM; Guanine nucleotide-binding protein G(o) subunit alpha (Homo sapiens), P09471; actives 0.35% (n = 220,000); AID 1439, 2008; in the data active = binding response below about 49% or above about 150%;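 also: fluorescent Galphao held in activated GDP-AlF4 state binding bead-coupled RGS7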
RGS8-Gao reg: RGS8-Galphao binding modulators, primary screen, biochemical, multiplexed bead flow cytometry; actives lie on both sides; response (percent of control binding), % at 10 µM; actives 0.34% (n = 220,000); in the data active = response below about 60% or above about 140%; inactive = in between;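 also: Galphao activated as the GDP aluminium fluoride complex binding bead-coupled RGS8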
RGS-Gao: modulators of RGS–Galpha-o binding, primary screen, biochemical, multiplexed beads, flow cytometry, RGS4/7/8/16/19; shares compounds with RGS16-Gao; multiplexed bead flow cytometry; RGS4–Galpha-o binding response, % at 10 µM; actives 99% (n = 1,600);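 also: fluorescently labeled Galpha-o bound to GDP with aluminium fluoride binding biotinylated RGS beads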
Biotin-avidin: disruption of biotin probe capture by avidin, counter-screen for RGS protein interaction modulators, biochemical, flow cytometry, bead-based | shares compounds with RGS16-Gao | streptavidin beads, fluorescein-biotin binding | inhibition, % at 10 µM | 1,700 tested, under 10 active;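 active = inhibition above 50%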;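 also: median green fluorescence of gated singlet beads compared with DMSO control wells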
RGS8-Gao confirm: RGS8-Galphao binding modulators, confirmation, biochemical, multiplexed bead flow cytometry, single concentration; shares compounds with RGS16-Gao; actives 3% (n = 1,700); AID 1836, 2009; binding response (% of control), % at 10 µM; bead-based flow cytometry RGS8-Galphao binding, fluorescence; actives lie on both sides; in the data active = binding response below about 72% or above about 130%; inactive = in between;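 also: Galphao activated as GDP AlF4 complex before binding bead RGS8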
RGS7-Gao single: RGS7-Galphao binding modulators, confirmation, biochemical, multiplexed bead flow cytometry, single concentration; shares compounds with RGS16-Gao; bead-based flow cytometry RGS7-Galphao binding; actives lie on both sides; response (percent of control binding), % at 10 µM; actives 7.8% (n = 1,700); AID 1837, 2009; in the data active = response below about 75% or above about 130%; inactive = in between;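 also: fluorescent Galphao activated with GDP and aluminum fluoride binding bead-coupled RGS7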
RGS16-Gao conf: modulators of RGS16-Galphao protein binding, confirmation, biochemical, single concentration, multiplexed bead flow cytometry. shares compounds with RGS16-Gao. bead-based flow cytometry; actives lie on both sides. response (% of control binding), % at 10 µM. AID 1838, 2009. actives 4% (n = 1,700); in the data active = response below about 74% or above about 130%; inactive = in between;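 also: Galphao activated as the GDP aluminium fluoride complex binding bead-coupled RGS16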
RGS4-Gao single: modulators of RGS4-Galphao protein binding, confirmation, biochemical, single concentration, multiplexed bead flow cytometry; shares compounds with RGS16-Gao; actives lie on both sides; binding response (% of control), % at 10 µM; actives 4% (n = 1,700); in the data active = binding response below about 74% or above about 130%; inactive = in between
RGS19-Gao single: regulators of RGS19-Galphao binding, confirmation, biochemical, single point, multiplexed bead flow cytometry | shares compounds with RGS16-Gao | bead-based flow cytometry RGS19-Galphao binding; actives lie on both sides | response (percent of control binding), % at 10 µM | actives 5% (n = 1,700) | AID 1841, 2009; in the data active = response below about 50% or above about 160%; inactive = in between
Target sequence (P09471 whole entry, looked up): as above
Target sequence (P49795 whole entry, looked up): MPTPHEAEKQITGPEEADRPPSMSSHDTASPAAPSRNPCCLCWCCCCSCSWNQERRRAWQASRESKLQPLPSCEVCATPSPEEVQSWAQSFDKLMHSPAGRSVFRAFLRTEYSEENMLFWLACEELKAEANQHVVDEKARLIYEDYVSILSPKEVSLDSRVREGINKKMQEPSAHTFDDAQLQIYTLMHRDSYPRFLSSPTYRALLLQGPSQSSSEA
Each line names hits and unclear results; the compound was inactive in the other large screens (follow-up assays come after a bar, where shown); [ ] = dose if it differs, or a comment. Only some compounds are listed: those with a hit (about 0.78% of all), similar ones and a draw of the others. Unless noted, no rule for the calls is given here.

CCCc1nc2c([nH]1)c(=O)n(C)c(=O)n2C	RGS7-Gao reg inconclusive
CCOc1cccc2cc(C(C)=O)oc12	RGS16-Gao 5.6, RGS4-Gao reg 11, RGS7-Gao reg 10, RGS8-Gao reg 11 | Biotin-avidin inactive | RGS8-Gao confirm inactive | RGS7-Gao single inactive | RGS16-Gao conf inactive | RGS4-Gao single inactive | RGS19-Gao single inactive
Cn1c(CC(=O)c2ccc(Br)cc2)[n+](C)c2ccccc21	RGS7-Gao reg inconclusive
COc1ccc(S(=O)(=O)Nc2ccc(-n3cccc3)cc2)cc1	RGS16-Gao 12.7, RGS4-Gao reg 22.1, RGS7-Gao reg inconclusive, RGS8-Gao reg 14.2 | Biotin-avidin inactive | RGS8-Gao confirm inactive | RGS7-Gao single inactive | RGS16-Gao conf inactive | RGS4-Gao single inactive | RGS19-Gao single inactive
Cc1cc(C(=O)CSc2nnc(-c3ccc4c(c3)OCO4)o2)c(C)n1-c1ccc(F)cc1	none
CCOC(=O)c1c(-c2cccs2)csc1NC(=O)CN(CC)CC	RGS4-Gao reg 46, RGS7-Gao reg 42, RGS8-Gao reg 55 | Biotin-avidin inactive | RGS8-Gao confirm inactive | RGS7-Gao single inactive | RGS16-Gao conf inactive | RGS4-Gao single inactive | RGS19-Gao single inactive
CCOc1ccc2cc(C3CC(c4ccco4)=NN3S(C)(=O)=O)c(Cl)nc2c1 (stereo not drawn)	RGS7-Gao reg inconclusive
O=C(/C(C=Nc1cccc(C(F)(F)F)c1)=C(/O)c1ccco1)C(F)(F)F	RGS16-Gao 2.5 | RGS-Gao 87 | Biotin-avidin inactive | RGS8-Gao confirm inactive | RGS7-Gao single inactive | RGS16-Gao conf inactive | RGS4-Gao single inactive | RGS19-Gao single inactive
CC(=O)c1cccc(Nc2cc(C)nc3c(C)cccc23)c1	RGS7-Gao reg inconclusive
Oc1cc2c(cc1O)C1c3ccc(O)c(O)c3OCC1(O)C2 (stereo not drawn)	RGS16-Gao 3.4, RGS7-Gao reg 32, RGS8-Gao reg 19 | RGS-Gao 67
COc1cccc2cc(C(C)=O)oc12	none
COc1c(Cl)cc(Cl)cc1/C=C/C(=O)c1ccc(NC(=O)c2cccs2)cc1	RGS16-Gao 9.2, RGS4-Gao reg 25, RGS7-Gao reg 16, RGS8-Gao reg 22 | Biotin-avidin inactive | RGS8-Gao confirm inactive | RGS7-Gao single inactive | RGS16-Gao conf inactive | RGS4-Gao single inactive | RGS19-Gao single inactive
Cc1ccc(SCCC(=O)OCn2nnc3ccccc3c2=O)cc1	none
O=C(COc1ccccc1)N1CCN(S(=O)(=O)c2ccc(Cl)cc2)CC1	none
CN1CCN(c2nc3c(c(=O)n(C)c(=O)n3C)n2CC(=O)C23CC4CC(CC(C4)C2)C3)CC1	RGS4-Gao reg 156.9[activator] | Biotin-avidin inactive | RGS8-Gao confirm inactive | RGS7-Gao single inactive | RGS16-Gao conf inactive | RGS4-Gao single inactive | RGS19-Gao single inactive
Cc1cc(C)c(NS(=O)(=O)c2ccc(NC(=O)/C=C/C(=O)O)cc2)c(C)c1	RGS16-Gao 1.1, RGS4-Gao reg 9.7, RGS7-Gao reg -0.2, RGS8-Gao reg 12 | Biotin-avidin inactive | RGS8-Gao confirm inactive | RGS7-Gao single inactive | RGS16-Gao conf inactive | RGS4-Gao single inactive | RGS19-Gao single inactive
CC(Oc1ccc(Cl)cc1)c1ccnn1S(=O)(=O)c1ccccc1 (stereo not drawn)	none
Cc1ccc(-c2cc(C(=O)N3CCCC3)no2)cc1	none
CCCNC(=O)CN(c1cccc(F)c1)S(C)(=O)=O	RGS8-Gao reg 155[activator] | RGS-Gao 126 | Biotin-avidin inactive | RGS8-Gao confirm inactive | RGS7-Gao single inactive | RGS16-Gao conf inactive | RGS4-Gao single inactive | RGS19-Gao single inactive
COc1ccc(C(F)(F)F)cc1NC(=O)c1nc2nc(C)cc(C(F)F)n2n1	RGS4-Gao reg 38, RGS7-Gao reg 33, RGS8-Gao reg 30 | Biotin-avidin inactive | RGS8-Gao confirm inactive | RGS7-Gao single inactive | RGS16-Gao conf inactive | RGS4-Gao single inactive | RGS19-Gao single inactive
Cn1c(=O)c2c(nc(NCCCO)n2Cc2cccc(Br)c2)n(C)c1=O	none
COc1ccc(OCC(=O)N2CCN(S(=O)(=O)c3ccc(Cl)cc3)CC2)cc1	RGS8-Gao reg 151.8[activator] | RGS-Gao 116.3 | Biotin-avidin inactive | RGS8-Gao confirm inactive | RGS7-Gao single inactive | RGS16-Gao conf inactive | RGS4-Gao single inactive | RGS19-Gao single inactive
Cc1cc(F)ccc1NCc1cc2c(cc1[N+](=O)[O-])OCO2	RGS16-Gao -41 | RGS-Gao 84 | Biotin-avidin inactive | RGS8-Gao confirm inactive | RGS7-Gao single inactive | RGS16-Gao conf inactive | RGS4-Gao single inactive | RGS19-Gao single inactive
COc1ccc(-c2cc(-c3n[nH]c(=S)n3-c3ccccc3OC)[nH]n2)cc1	none
Cc1cc(NC(=O)CSc2nnc3c4c(C)c(C)sc4ncn23)no1	RGS7-Gao reg 188[activator] | RGS-Gao 114 | Biotin-avidin inactive | RGS8-Gao confirm inactive | RGS7-Gao single inactive | RGS16-Gao conf inactive | RGS4-Gao single inactive | RGS19-Gao single inactive
O=C(Nc1ccccn1)NC1CCCCC1	RGS4-Gao reg 199[activator] (no result: RGS16-Gao, RGS7-Gao reg, RGS8-Gao reg) | Biotin-avidin inactive | RGS8-Gao confirm inactive | RGS7-Gao single inactive | RGS16-Gao conf inactive | RGS4-Gao single inactive | RGS19-Gao single inactive
CCN(CC)c1nc(N)nc(N(c2ccccc2)c2ccccc2)n1	RGS7-Gao reg 155[activator] | RGS-Gao 105 | Biotin-avidin inactive | RGS8-Gao confirm inactive | RGS7-Gao single 63 | RGS16-Gao conf inactive | RGS4-Gao single 73 | RGS19-Gao single inactive
Cc1cccc(OCC(=O)N2CCOCC2)c1	RGS4-Gao reg 160[activator], RGS7-Gao reg 271[activator] | Biotin-avidin inactive | RGS8-Gao confirm inactive | RGS7-Gao single inactive | RGS16-Gao conf inactive | RGS4-Gao single inactive | RGS19-Gao single inactive
